# Assay results from ChEMBL document CHEMBL4513216, “Probing the Open Global Health Chemical Diversity Library for Multistage-Active Starting Points for Next-Generation Antimalarials” (ACS Infect Dis, 2020).
# The whole screen tested about 68,000 compounds, of which about 2,700 (4%) showed an effect of 50% or more. Only a selection was taken, and strong results are over-represented in it overall.
# System: Plasmodium berghei
# Assay: Screen against P. berghei liver stage (PbLuc), transformed with Luciferase, at 2uM
# Assay type: functional, HepG2
# Details: tested at 2 uM
row,Compound,INHIBITION
1,CSc1c(CC(=O)O)n(C)c2ccccc12,-18.52%
2,Cc1ccc(-c2c(-c3ccccc3)ncn2CCCN2CCOCC2)o1,33.9%
3,C=C(C)COc1cccc(C(=O)N(CC)Cc2nccn2C)c1,52.98%
4,CN1CCN(C(=O)N2CCCC2)Cc2cccnc21,52.3%
5,CN(Cc1nccn1CC(F)(F)F)C(=O)c1cccc(N(C)C)c1,27.53%
6,O=C1[C@H]2CN(CC3CC3)C[C@H]2CN1Cc1cccc(F)c1,26.52%
7,COc1cc(N2C[C@@H]3COC[C@]3(COCc3ccccn3)C2)ncn1,-14.27%
8,C[C@H]1C[C@H]2CN(S(=O)(=O)c3ccc(F)cc3)CC[C@@H]2O1,-21.77%
9,Cc1nc(C2CCCN(C(=O)c3ccoc3)C2)no1 (centres undefined),-3.64%
10,Cc1nc(CN2CCOC(c3ccc(Cl)cc3)C2)oc1C (centres undefined),5.28%
11,O=C(Cc1ccc(S(=O)(=O)C(F)F)cc1)N1CCCC1,33.7%
12,CCCC(=O)N1CCC(c2nn(C)c(=O)n2-c2ccccc2)CC1,60.64%
13,O=C(C1CCCO1)N1CCC(n2cc(-c3ccc(F)cc3)nn2)CC1 (centres undefined),31.51%
14,COc1cc(C(=O)N(Cc2cnn(C)c2)C(C)C)ccc1C,53.98%
15,CC1CCN(Cc2cnc(S(=O)(=O)CC3CC3)n2CC2CCCO2)CC1 (centres undefined),-14.32%
16,COc1ccc(C)c2c1N(C(=O)c1cnc3onc(C)c3c1)CCC2,47.2%
17,Cn1nccc1-c1cccc(CC2CCN(S(C)(=O)=O)C2)n1 (centres undefined),-30.88%
18,CCN(CC)S(=O)(=O)N1C[C@@H](c2ccccc2)[C@H]2[C@H]1CCCCCN2C,20.71%
19,Fc1cccc2[nH]c(CN3CCc4cncnc4C3)nc12,7.24%
20,CC(C)n1nc(CN2CCCC2)c2c1CN(CC1CC1)CC2,-29%
21,Cc1noc2ncc(C(=O)N3CCCC3c3ccsc3)cc12 (centres undefined),60.09%
22,COc1cc(N2CCC3(CCN(Cc4csc(C)n4)C3)CC2)ncn1,7.76%
23,CCS(=O)(=O)N1CCOC(CCCc2ccccc2)C1 (centres undefined),1.94%
24,O=C(COC1CCCCC1)N1CCCC(n2ccnc2)C1 (centres undefined),-0.13%
25,CS(=O)(=O)NCCN1CCSCC1c1ccc(Cl)cc1 (centres undefined),36.28%
26,CCS(=O)(=O)N1CCc2ccc(NC(=O)Nc3cccc(SC)c3)cc21,47.4%

row,Compound,INHIBITION
1,CCc1nc2ccccc2n1C(CC)C(=O)N(C)Cc1noc(C)n1 (centres undefined),-0.85%
2,NC(=O)CCn1cc(CNCCCc2csc(N)n2)c2ccccc21,37.15%
3,c1ccc(CCN2CCCC2c2cccc(Nc3nccs3)n2)cc1 (centres undefined),30.29%
4,CC(C)C(Sc1ccccc1)C(=O)N(C)Cc1nnc2n1CCC2 (centres undefined),64.39%
5,Cc1cc(CC(=O)NC2CCCN(Cc3ccccc3)C2=O)n[nH]1 (centres undefined),-8.63%
6,CN(Cc1ccc(Cl)s1)C(=O)Cn1nc(-c2ccc(F)cc2)oc1=O,14.82%
7,CN1C(=O)[C@@H]2CC[C@H]1CN(C(=O)Nc1cccc3ccccc13)C2,-110.62%
8,COc1cc(-n2cccc2)c(Cl)cc1C(=O)NS(C)(=O)=O,1.06%
9,COc1ccccc1[C@@H]1CN(CC(=O)N2CCCCC2)C[C@H]1C(=O)O,-36.91%
10,CCn1nccc1CN(C)C(=O)Cn1nc(C)cc1C,-47.19%
11,Cc1nc(N2CCN(C(=O)C3CCCC3)CC2)c2c(n1)c(C)nn2C,-36.89%
12,CNC(=O)C(C)(C)NC(=O)c1cc(COc2cccc(C(C)=O)c2)[nH]n1,-8.74%
13,COc1ccc(C(C)NCCc2ccc(NC(C)=O)cc2)c(OC)c1 (centres undefined),26.99%
14,Cn1cc(C(=O)Nc2cccc(CCN3CCCC3)c2)ccc1=O,-51.94%
15,CCn1cnnc1CNC(=O)N1CCN(c2ccccc2OC)CC1,33.61%
16,CS(=O)(=O)N[C@@H]1CN(Cc2ccccc2)C[C@@H]2CCCO[C@@H]21,14.39%
17,Cc1noc([C@@H]2C[C@H]3CN(C(=O)C4CCN(C)CC4)C[C@H]3O2)n1,33.12%
18,CCS(=O)(=O)c1ncc(CN(C)C)n1Cc1ccccc1,-2.93%
19,CC(C)c1cc(C(=O)N[C@@H]2CC[C@@H](Oc3ccccc3)[C@@H]2O)on1,19.69%
20,Cc1nccn1CCN(C)c1nc(-c2ccc(Cl)cc2)nc2c1CNC2,19.59%
21,CS(=O)(=O)N1C[C@H]2CC[C@@H](C1)N(C(=O)CCc1n[nH]c3c1CCCC3)C2,-4.58%
22,O=C(NC1CCC1)C1CCC2(CN(C(=O)c3ccno3)C2)O1 (centres undefined),57.85%
23,CCC(C)Oc1cc(C(=O)Nc2nnc(C(C)C)[nH]2)ccn1 (centres undefined),38.67%
24,CC(C)NC(=O)[C@H]1C[C@H]2OCC[C@H]2N(Cc2ccc3ccccc3n2)C1,55.8%
25,N#Cc1ncn(CCC(=O)Nc2cccc(Cl)c2)n1,7.13%
26,Cn1cnnc1SCC(=O)N1C[C@@H]2CC[C@H]1CN(Cc1cccnc1)C2,12.74%

row,Compound,INHIBITION
1,O=C(Cc1ccc2c(c1)OCCO2)N1CCCC(n2cncn2)C1 (centres undefined),-7.15%
2,CCN(CC)C1(Cc2cc(COC)on2)COC1,52.36%
3,CCN(CC)C(CNC(=O)c1c(C)noc1C(C)C)c1ccsc1 (centres undefined),-25.61%
4,Cn1cc(C(=O)N2CCCN(C3Cc4ccccc4C3)CC2)cn1,55.66%
5,NC(=O)C1(CCCc2ccncc2)CCCN1 (centres undefined),46.98%
6,c1ccc(OCC2CC2)c(CNC2CCc3ncnn3C2)c1 (centres undefined),54.2%
7,Cc1csc(C(C)(C)NCCOc2ccc(CC#N)cc2)n1,30.06%
8,c1ccc(CN2CCCC2Cn2cncn2)nc1 (centres undefined),23.11%
9,O=C(CN1CC(c2nc(-c3ccco3)no2)C1)NCc1ccc(F)cc1,25.69%
10,CCCC1(CO)CCCN(C(=O)CCCn2nc(C)cc2C)C1 (centres undefined),1.1%
11,COCc1nnc(-c2cccc(C(=O)N(C)CC(C)(C)C)c2)o1,62.51%
12,Cc1cnn(CC(C)NCc2nc(-c3ccoc3)no2)c1 (centres undefined),59.68%
13,COc1cc(N2C[C@@H]3COC[C@]3(COc3cccnc3)C2)ncn1,-38.72%
14,O=C(Nc1ccc2ncccc2c1)C1CC(=O)N(Cc2ccccn2)C1 (centres undefined),-6.89%
15,COC(C)C(=O)NS(=O)(=O)c1ccc(F)c(C(F)(F)F)c1 (centres undefined),35.7%
16,CCn1ncc(CN2CCCC(n3c(=O)oc4ccccc43)C2)c1C (centres undefined),-3.96%
17,O=C([C@H]1C[C@H]2OCC[C@H]2N(Cc2ccoc2)C1)N1CCCCO1,21.77%
18,COC(=O)c1cc(C2CC2)nc2c(Cl)cnn12,70.37%
19,O=C(c1cc(=O)n(-c2ccccc2)[nH]1)N1CCOCC(O)C1 (centres undefined),4.12%
20,Cc1c(CNCCCOc2cccnc2)c2ccccc2n1CC(N)=O,43.87%
21,Cc1cnc(C(=O)N2C[C@@H]3CC[C@H]2CN(Cc2cscn2)C3)[nH]1,-0.62%
22,CNc1cc(C)nc(NC2CCCN(C3Cc4ccccc4C3)C2)n1 (centres undefined),8.26%
23,Cc1cnn(CC(C)NCC(=O)Nc2ccc(Cl)cn2)c1 (centres undefined),42.11%
24,CCNC(=O)C(C)Oc1ccc(N(C)S(C)(=O)=O)cc1 (centres undefined),33.26%
25,COc1ccc(CC(=O)NC(C)c2nc3cccnc3n2C(C)C)cc1 (centres undefined),-39.63%
26,COCCN1C[C@@H]2CC[C@H]1CN(CC(=O)Nc1ccn(C)n1)C2,5.28%

row,Compound,INHIBITION
1,Cc1cnn(CC2CCCN2c2ncnc3sccc23)c1 (centres undefined),37.87%
2,Cc1cc2c(N3CCC(N(C)CCc4cnn(C)c4)CC3)ncnc2s1,-15.4%
3,CCC1(c2ccc(NS(=O)(=O)N(C)C)cc2)CCC(=O)NC1=O (centres undefined),-11.81%
4,CO[C@@H]1CCC[C@@H](NC(=O)CCCn2cncn2)[C@H]1O,-32.51%
5,CN(Cc1ccc([S+](C)[O-])cc1)c1ccc(Br)cn1 (centres undefined),67.28%
6,N[C@@H]1CC[C@H](C(=O)NCCn2cc(Cl)cn2)C1,61.95%
7,O=C(N[C@@H]1CCN(c2nc3ccccc3o2)C[C@H]1O)c1cnccn1,26.3%
8,CN(C)C(=O)c1cn[nH]c1C1(C)CCN(c2ncccn2)CC1,-16.2%
9,O=C(c1cnccn1)N1CC[C@H]2[C@H]1CCN2S(=O)(=O)C1CC1,-17.44%
10,O=S(=O)(NCCCn1cncn1)c1ccc2c(c1)OCCO2,65.71%
11,C[C@@H]1C(=O)NC[C@H]2CN(Cc3ccsc3)C[C@H]21,-66%
12,CCCN1C[C@@H]2CC[C@H]1CN(Cc1cccc(-n3cccn3)c1)C2,-15.64%
13,CCC(=O)NCc1cc(C2CC2)n(C2CCCC2)n1,50.7%
14,CCN(CC)C(=O)[C@@H]1C[C@H](N)CN1c1nnc(-c2ccccc2)s1,-51.55%
15,Cc1ccccc1OCCC(=O)N1CCCC(n2cncn2)C1 (centres undefined),2.08%
16,Cc1nc(CCNC(=O)NC2CCN(c3ncccn3)CC2)cs1,-17.45%
17,O=C1NCC2(CCCN(C(=O)c3ccc4c(c3)OCCO4)CC2)O1 (centres undefined),24.36%
18,Cc1ccc(N2CCCC(N(C)Cc3cc(C)on3)C2)nn1 (centres undefined),-1.21%
19,Cc1nc(C(=O)N2CC[C@@]3(C[C@H](NS(C)(=O)=O)CCO3)C2)cs1,60.79%
20,O=C(Nc1cccc(Cl)c1)c1nn(C2CCS(=O)(=O)C2)c2c1CCCC2 (centres undefined),21.33%
21,c1ccc(-n2cc(CN3CCCC3Cn3cncn3)nn2)cc1 (centres undefined),15.47%
22,COCCCN(C)C(=O)Cn1cccc(OC)c1=O,50.59%
23,CCOCC(=O)N1C[C@H]2CC[C@@H](C1)N(Cc1ccccn1)C2=O,37.77%
24,Cn1c(=O)c2c(n3ncnc13)NC(=O)CC2c1cccc(F)c1 (centres undefined),5.31%
25,COc1ccccc1C(C)(C)NC(=O)c1ccc(F)c(NC(C)=O)c1,38.49%
26,CNC(=O)c1ccc(S(=O)(=O)NCCc2ccccn2)cc1,24.15%
